Data taken from PMC8769072, “Proteome‐scale mapping of binding sites in the unstructured regions of the human proteome” (Molecular Systems Biology, 2022).

Biological target: CEP55 160-217, Q53EZ4
Sequence (Q53EZ4 160-217): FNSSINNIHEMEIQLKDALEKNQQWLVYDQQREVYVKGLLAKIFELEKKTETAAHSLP

Selected by phage display, active:
WSYLMHFLFDHSNLGS [OR52I1, Q8NGK6] confidence 2
PPATSYAPSDVPSGVA [MALL, Q13021] confidence 2
MAVGPPDAPVGGPLTF [INO80E, Q8NBZ0] confidence 2
PPFTDYRQPPLDYRQP [MAGI2, Q86UL8] confidence 3
AREPPADVWTPPARAS [TRIM25, Q14258] confidence 2
GPPSLNYIPPVLQLSG [TEX14, Q8IWB6] confidence 2
PPAAVYYAPAGPTSAQ [AKNA, Q7Z591] confidence 3
PQSPPASMYGSTGSLL [PSD, A5PKW4] confidence 2
SNWSPLGPPSSPYGAA [MAML3, Q96JK9] confidence 2
DAKAPPTAAYAGAAPA [CEBPB, P17676] confidence 4
PPSQSYGGGPAQVPLP [ANXA7, P20073] confidence 2
PPSADYSTPPHRTVPE [BAHD1, Q8TBE0] confidence 3

Biological target: CALM1 2-149, P0DP23

Selected by phage display, active:
AQDFFQRWKQLSLPQQ [AP2A1, O95782] confidence 2
KWPSLATLAATPISSS [AGAP7P, Q5VUJ5] confidence 3
LWPVLRSDAFSGLTAL [FIGN, Q5HY92] confidence 3
VTAGWTWPALRTLSSL [NFKBIE, O00221] confidence 2
SIPRSWPSAHSVSNIL [PAX1, P15863] confidence 2
MAAWKSWTALRLAATV [TMX3, Q96JJ7] confidence 2
DWSNLVDAAKAYEVQR [SIPA1L1, O43166] confidence 3
EISNRWKLAQVQVQKD [EXOSC10, Q01780] confidence 2
WNLLQQQTTTTSSKNL [KRT4, P19013] confidence 3
AVPSNASWEQAMKMVV [PRPF40B, Q6NWY9] confidence 2
EVAFGKEGLWKLLGGF [GNL3, Q9BVP2] confidence 2
PYPKWNSVFDQLTQVV [MAP2K4, P45985] confidence 3
TNWTLLKSDMNKPHLI [TTLL6, Q8N841] confidence 2
MMLSEQAQKWFPTHVQ [RAB11FIP2, Q7L804] confidence 2
STWGTVKDSLKALSSA [SRARP, Q8NEQ6] confidence 2
GGLLHWERLLGGLGGE [NCKAP5L, Q9HCH0] confidence 2
GTHWRVLGLALLSVGV [CD3E, P07766] confidence 3
WQRLQSNPHLKEGSVT [ACY1, Q03154] confidence 2
DRSWHQMVVRALSSQE [HSH2D, Q96JZ2] confidence 2
SFWLFRVSPTTFPFLY [ATP8B3, O60423] confidence 2
AWSDVVGRRSSLLAAI [MFSD9, Q8NBP5] confidence 2
SISSQVSSAVMKSLLA [IL16, Q14005] confidence 2
LWLALRETVYDPSLPA [DISP2, A7MBM2] confidence 3
AWKSLTDKVQEARSNA [KMT2A, Q03164] confidence 2
WPLLRKQLEGRLALPS [SPATA31A6, Q5VVP1] confidence 2
AWKTALLANVGTISAI [PERM1, Q5SV97] confidence 2
WKTLKERESILKLLDG [TADA3, O75528] confidence 3

Biological target: CRK 124-198, P46108
Sequence (P46108 124-198): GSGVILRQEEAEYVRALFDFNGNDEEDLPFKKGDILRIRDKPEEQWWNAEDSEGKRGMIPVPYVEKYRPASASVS

Selected by phage display, active:
NLPPPLPPKKYAITSV [USP53, Q70EK8] confidence 2
PPVPPKSEAVREEARL [GAREM1, Q9H706] confidence 4
TNLPDVPNKSAPSPTS [ZNF462, Q96JM2] confidence 2
LSIPVTSEPPALPPKP [DOCK4, Q8N1I0] confidence 2
QVPSLPLKDSQELTAS [ZKSCAN5, Q9Y2L8] confidence 4
PALPSKLLSSGSAKAD [IL17RD, Q8NFM7] confidence 3
NSTSRPTLPVKSLAQR [SZRD1, Q7Z422] confidence 2
APSLPGKGSGASVALM [ZNF469, Q96JG9] confidence 3
PPPLPPKPRISSYPED [MAP4K5, Q9Y4K4] confidence 2
KEPPAKVPEVPKKIVV [TTN, Q8WZ42] confidence 3
LSETVTKPPLPQKNTA [NSUN7, Q8NE18] confidence 3
PTPVLMNQPPQIAPKR [EIF4G1, Q04637] confidence 3

Biological target: CLTC 1-364, Q00610
Sequence (Q00610 1-364): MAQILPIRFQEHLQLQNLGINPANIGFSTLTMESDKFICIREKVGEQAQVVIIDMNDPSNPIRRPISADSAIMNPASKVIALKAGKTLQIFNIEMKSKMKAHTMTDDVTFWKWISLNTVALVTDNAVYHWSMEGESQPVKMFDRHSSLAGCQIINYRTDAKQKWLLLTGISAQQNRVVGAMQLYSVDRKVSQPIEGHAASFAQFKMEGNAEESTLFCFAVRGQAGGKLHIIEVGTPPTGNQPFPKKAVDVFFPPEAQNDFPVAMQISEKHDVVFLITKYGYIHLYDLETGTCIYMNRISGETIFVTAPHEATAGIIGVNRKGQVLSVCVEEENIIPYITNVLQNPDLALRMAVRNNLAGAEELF

Selected by phage display, active:
VGSLIDFGPEAPTSSP [KIAA0513, O60268] confidence 3
GQVQVADLLGINGTGE [CCDC141, Q6ZP82] confidence 2
EHNLITWTDGPPPVQF [MAU2, Q9Y6X3] confidence 4
DLLSGDLIFLGSDSHP [GJB5, O95377] confidence 3
GLLLMEEEGHSDLISF [TMEM94, Q12767] confidence 4
LPLIDFADTPEAHVAV [GTSE1, Q9NYZ3] confidence 3
SADLIQFEERPQEPSE [MARF1, Q9Y4F3] confidence 3
SLISWDEPGVDFYSKP [PIK3C2B, O00750] confidence 4
PVSSLAEPDLINFMDF [DENND4C, Q5VZ89] confidence 2
ANTLPVSGNLIDLYGN [MITF, O75030] confidence 3

Biological target: AP2B1 700-937, P63010
Sequence (P63010 700-937): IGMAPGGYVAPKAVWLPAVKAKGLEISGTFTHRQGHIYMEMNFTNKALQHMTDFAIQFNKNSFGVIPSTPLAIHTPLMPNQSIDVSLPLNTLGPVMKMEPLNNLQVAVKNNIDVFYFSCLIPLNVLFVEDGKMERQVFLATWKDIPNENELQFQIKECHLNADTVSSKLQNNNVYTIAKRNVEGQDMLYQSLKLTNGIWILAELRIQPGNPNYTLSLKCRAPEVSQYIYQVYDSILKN

Selected by phage display, active:
MQIPQAPWPVVWAVLQ [PDCD1, Q15116] confidence 4
